# According to PMC7862700, “An all-to-all approach to the identification of sequence-specific readers for epigenetic DNA modifications on cytosine”:
# Assays:
# Assay in all cases: DAPPL (digital affinity profiling via proximity ligation, sequencing); 10 mM Tris-HCl pH 7.5, 50 mM NaCl, 1 mM DTT, 4% glycerol, room temperature, 30 min; GST-TFs on glutathione beads, 16-mer random dsDNA library, 0.1% formaldehyde crosslink after washing; high values mean tight binding
# Settings in all cases: protein: recombinant; tags: N-terminal GST; dsDNA, one strand shown
# FLI1 = biological target: T1, FLI1 (Homo sapiens, UniProt Q01543 1-452)
# T1 sequence: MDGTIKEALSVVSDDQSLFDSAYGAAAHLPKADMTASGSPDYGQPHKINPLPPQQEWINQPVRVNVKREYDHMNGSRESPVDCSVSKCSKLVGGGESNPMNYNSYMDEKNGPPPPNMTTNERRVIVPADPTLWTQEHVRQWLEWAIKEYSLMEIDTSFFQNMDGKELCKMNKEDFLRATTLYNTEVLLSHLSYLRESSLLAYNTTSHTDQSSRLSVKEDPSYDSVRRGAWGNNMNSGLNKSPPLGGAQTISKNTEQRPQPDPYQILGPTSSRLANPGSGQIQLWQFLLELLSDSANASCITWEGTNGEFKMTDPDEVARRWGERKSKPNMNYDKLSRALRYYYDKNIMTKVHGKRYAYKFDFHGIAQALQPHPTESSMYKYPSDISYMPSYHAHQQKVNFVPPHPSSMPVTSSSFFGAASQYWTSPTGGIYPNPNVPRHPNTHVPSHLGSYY
# How it was run: (§1)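 Human transcription factors were made in yeast as GST fusions, captured on glutathione beads and barcoded with DNA. With a tag-only sample included, the pool was incubated with 200 nmole of a random double-stranded 16-mer DNA library in Tris/NaCl/DTT/glycerol buffer at room temperature for 30 min, then crosslinked with 0.1% formaldehyde after washing, ligated by proximity, amplified and sequenced. For binding signal, each hexamer's read frequency for a factor is divided by its frequency for the tag-only sample.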
# ELK1 = biological target: T2, ELK1 (Homo sapiens, UniProt P19419 1-428)
# T2 sequence: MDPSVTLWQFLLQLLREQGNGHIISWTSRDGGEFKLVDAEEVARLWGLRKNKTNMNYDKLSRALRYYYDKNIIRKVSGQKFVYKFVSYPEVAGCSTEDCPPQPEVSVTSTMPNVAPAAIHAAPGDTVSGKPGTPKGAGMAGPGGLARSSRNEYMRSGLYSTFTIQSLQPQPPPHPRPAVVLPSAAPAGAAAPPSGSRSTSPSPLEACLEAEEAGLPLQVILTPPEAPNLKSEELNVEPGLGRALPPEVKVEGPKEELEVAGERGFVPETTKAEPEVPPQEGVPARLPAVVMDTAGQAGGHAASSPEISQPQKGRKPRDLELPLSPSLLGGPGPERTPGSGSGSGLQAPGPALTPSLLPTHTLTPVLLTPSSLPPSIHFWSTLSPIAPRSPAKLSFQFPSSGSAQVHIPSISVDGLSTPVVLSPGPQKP
# How it was run: as §1
# GABPA = biological target: T3, GABPA (Homo sapiens, UniProt Q06546 1-454)
# T3 sequence: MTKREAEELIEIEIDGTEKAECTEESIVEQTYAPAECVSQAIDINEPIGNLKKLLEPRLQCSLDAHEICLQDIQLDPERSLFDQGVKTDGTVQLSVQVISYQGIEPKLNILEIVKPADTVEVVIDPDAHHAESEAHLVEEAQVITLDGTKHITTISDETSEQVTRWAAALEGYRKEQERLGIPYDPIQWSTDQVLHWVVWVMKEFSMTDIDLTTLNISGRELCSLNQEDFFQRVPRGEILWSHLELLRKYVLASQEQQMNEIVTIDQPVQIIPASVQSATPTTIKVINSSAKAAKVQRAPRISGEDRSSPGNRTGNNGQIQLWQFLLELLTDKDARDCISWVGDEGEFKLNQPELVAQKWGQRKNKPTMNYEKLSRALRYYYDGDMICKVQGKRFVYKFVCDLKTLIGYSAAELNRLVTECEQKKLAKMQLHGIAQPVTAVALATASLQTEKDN
# How it was run: as §1
# ELF1 = ELF1 (Homo sapiens, UniProt P32519 1-619)
# Chain of ELF1 (P32519 whole entry): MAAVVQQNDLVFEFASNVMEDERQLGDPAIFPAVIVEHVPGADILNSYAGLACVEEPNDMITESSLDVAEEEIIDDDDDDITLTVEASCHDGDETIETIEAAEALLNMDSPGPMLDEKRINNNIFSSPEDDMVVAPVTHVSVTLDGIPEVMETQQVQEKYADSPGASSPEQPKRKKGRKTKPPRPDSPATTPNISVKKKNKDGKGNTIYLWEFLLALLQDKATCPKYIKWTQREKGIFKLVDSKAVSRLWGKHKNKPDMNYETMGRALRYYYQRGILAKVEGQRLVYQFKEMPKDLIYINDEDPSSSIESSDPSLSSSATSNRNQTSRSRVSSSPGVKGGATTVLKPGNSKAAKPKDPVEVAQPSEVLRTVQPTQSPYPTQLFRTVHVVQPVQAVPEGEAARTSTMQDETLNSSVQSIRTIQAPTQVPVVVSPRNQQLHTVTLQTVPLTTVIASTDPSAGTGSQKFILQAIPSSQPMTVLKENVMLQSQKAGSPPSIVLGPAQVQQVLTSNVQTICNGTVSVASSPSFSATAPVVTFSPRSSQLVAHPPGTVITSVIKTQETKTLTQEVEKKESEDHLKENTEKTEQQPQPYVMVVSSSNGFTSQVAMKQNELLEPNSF
# How it was run: as §1
# ELK3 = biological target: T4, ELK3 (Homo sapiens, UniProt P41970 1-407)
# T4 sequence: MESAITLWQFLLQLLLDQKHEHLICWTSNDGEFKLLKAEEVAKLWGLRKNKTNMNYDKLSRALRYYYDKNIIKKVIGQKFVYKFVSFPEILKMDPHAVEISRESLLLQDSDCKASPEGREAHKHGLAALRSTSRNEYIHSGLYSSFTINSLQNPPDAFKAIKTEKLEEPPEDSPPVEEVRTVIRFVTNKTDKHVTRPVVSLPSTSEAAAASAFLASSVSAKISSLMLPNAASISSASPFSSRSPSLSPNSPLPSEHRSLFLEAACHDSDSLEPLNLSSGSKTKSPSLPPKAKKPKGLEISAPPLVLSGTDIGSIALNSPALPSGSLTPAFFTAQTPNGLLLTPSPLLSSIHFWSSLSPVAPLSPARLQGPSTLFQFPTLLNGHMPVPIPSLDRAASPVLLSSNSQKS
# How it was run: as §1
# ELF4 = ELF4 (Homo sapiens, UniProt Q99607 1-663)
# Chain of ELF4 (Q99607 whole entry): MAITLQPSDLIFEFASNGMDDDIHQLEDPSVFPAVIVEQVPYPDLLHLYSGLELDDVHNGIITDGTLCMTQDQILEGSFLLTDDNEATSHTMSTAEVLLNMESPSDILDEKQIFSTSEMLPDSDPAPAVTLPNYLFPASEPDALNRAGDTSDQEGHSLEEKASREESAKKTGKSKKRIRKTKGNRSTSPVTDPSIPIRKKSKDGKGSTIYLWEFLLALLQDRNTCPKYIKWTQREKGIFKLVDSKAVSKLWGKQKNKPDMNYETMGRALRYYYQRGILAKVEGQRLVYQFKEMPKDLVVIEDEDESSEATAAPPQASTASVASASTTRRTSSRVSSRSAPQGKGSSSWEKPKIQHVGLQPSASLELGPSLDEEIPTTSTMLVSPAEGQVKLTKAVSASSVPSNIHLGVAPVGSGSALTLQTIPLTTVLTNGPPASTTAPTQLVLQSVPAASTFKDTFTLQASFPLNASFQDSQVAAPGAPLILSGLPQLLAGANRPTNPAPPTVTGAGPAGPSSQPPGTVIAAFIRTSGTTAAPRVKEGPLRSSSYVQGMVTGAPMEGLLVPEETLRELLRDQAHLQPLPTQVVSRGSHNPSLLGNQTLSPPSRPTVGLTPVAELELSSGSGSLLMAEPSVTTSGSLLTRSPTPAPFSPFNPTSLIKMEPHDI
# How it was run: as §1
# ELK4 = biological target: T5, ELK4 (Homo sapiens, UniProt P28324-2 1-405)
# T5 sequence: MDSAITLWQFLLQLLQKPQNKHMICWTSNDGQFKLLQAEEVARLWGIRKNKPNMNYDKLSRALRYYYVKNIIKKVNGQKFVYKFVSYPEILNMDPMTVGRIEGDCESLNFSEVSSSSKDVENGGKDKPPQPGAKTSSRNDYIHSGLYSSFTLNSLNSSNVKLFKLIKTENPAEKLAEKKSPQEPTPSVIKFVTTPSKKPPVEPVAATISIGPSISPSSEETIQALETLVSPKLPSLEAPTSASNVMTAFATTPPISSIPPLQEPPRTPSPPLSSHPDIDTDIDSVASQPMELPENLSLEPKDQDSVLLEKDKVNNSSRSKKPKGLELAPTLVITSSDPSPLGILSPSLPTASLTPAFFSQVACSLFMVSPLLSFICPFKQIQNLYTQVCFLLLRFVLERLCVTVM
# How it was run: as §1
# ETV2 = biological target: T6, ETV2 (Homo sapiens, UniProt O00321 1-342)
# T6 sequence: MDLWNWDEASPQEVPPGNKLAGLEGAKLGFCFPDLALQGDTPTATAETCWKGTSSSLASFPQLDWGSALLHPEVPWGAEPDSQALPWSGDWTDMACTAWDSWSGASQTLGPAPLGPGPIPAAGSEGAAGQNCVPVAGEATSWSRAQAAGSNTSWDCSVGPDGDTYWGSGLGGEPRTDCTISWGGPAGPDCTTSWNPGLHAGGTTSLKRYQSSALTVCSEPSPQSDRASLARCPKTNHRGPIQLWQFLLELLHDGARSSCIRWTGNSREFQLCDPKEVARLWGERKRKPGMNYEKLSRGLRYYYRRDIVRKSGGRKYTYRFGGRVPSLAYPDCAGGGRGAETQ
# How it was run: as §1
# ETV3L = biological target: T7, ETV3L (Homo sapiens, UniProt Q6ZN32 1-361)
# T7 sequence: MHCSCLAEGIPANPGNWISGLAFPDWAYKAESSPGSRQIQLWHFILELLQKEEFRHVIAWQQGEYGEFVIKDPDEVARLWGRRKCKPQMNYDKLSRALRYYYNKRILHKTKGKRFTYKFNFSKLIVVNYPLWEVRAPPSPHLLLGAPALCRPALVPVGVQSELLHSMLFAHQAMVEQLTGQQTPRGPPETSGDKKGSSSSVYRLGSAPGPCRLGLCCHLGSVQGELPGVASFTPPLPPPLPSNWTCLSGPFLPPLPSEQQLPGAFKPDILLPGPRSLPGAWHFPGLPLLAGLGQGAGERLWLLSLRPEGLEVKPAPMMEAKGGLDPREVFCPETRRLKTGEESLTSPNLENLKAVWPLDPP
# How it was run: as §1
# ETV7 = biological target: T8, ETV7 (Homo sapiens, UniProt Q9Y603 1-341)
# T8 sequence: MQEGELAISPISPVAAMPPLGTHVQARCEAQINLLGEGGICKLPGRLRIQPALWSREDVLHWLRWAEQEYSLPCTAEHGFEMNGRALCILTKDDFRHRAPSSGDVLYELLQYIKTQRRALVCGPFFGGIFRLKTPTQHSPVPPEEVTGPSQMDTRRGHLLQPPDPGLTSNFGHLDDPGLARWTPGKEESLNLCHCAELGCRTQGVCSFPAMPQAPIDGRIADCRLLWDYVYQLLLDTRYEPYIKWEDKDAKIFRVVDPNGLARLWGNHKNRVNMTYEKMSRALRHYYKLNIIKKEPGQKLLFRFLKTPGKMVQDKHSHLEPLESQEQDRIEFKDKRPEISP
# How it was run: as §1
# ETV3 = biological target: T9, ETV3 (Homo sapiens, UniProt P41162-2 1-143)
# T9 sequence: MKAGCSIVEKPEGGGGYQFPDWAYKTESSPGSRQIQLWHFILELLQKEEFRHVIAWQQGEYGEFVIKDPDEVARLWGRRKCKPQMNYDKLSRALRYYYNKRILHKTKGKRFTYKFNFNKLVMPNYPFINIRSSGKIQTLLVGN
# How it was run: as §1
# ETV6 = ETV6 (Homo sapiens, UniProt P41212 1-452)
# Chain of ETV6 (P41212 whole entry): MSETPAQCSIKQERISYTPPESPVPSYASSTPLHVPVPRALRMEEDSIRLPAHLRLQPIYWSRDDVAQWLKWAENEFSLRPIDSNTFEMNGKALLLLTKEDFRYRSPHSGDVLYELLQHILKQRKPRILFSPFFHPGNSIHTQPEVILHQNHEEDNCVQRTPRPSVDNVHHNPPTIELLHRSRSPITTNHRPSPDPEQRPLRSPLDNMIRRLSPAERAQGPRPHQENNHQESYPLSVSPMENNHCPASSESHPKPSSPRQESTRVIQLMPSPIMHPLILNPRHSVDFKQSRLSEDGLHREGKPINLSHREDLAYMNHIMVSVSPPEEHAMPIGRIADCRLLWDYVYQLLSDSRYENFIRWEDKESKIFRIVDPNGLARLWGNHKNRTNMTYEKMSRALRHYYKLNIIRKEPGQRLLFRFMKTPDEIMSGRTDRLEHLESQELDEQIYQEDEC
# How it was run: as §1
sequence,measurement,setting,value
CGCGGC,binding signal,FLI1,"1.1 fold enrichment (6-mer frequency, TF over GST control)"
same,binding signal,ELK1,"1.08 fold enrichment (6-mer frequency, TF over GST control)"
same,binding signal,GABPA,"1.15 fold enrichment (6-mer frequency, TF over GST control)"
same,binding signal,ELF1,"1.04 fold enrichment (6-mer frequency, TF over GST control)"
same,binding signal,ELK3,"1 fold enrichment (6-mer frequency, TF over GST control)"
same,binding signal,ELF4,"1.15 fold enrichment (6-mer frequency, TF over GST control)"
same,binding signal,ELK4,"1.12 fold enrichment (6-mer frequency, TF over GST control)"
same,binding signal,ETV2,"1.01 fold enrichment (6-mer frequency, TF over GST control)"
same,binding signal,ETV3L,"1.01 fold enrichment (6-mer frequency, TF over GST control)"
same,binding signal,ETV7,"1.03 fold enrichment (6-mer frequency, TF over GST control)"
same,binding signal,ETV3,"1.04 fold enrichment (6-mer frequency, TF over GST control)"
same,binding signal,ETV6,"1.15 fold enrichment (6-mer frequency, TF over GST control)"
